Source: PubChem BioAssay (National Center for Advancing Translational Sciences (NCATS))
The full list was thinned out, with hits kept by preference.
CHX counter – counter-screen for Shiga toxin inhibitors: cycloheximide protein synthesis inhibition; cell reporter, cycloheximide protein synthesis inhibition counterscreen; max response, %; actives 12% (n = 300,000); in the data active = max response mostly above about 13%, no sharp cut-off; inactive = mostly below about 14%; also: read at 38.3 µM for the half of the compounds with a filed dose; 0% is about no effect
Tb PYK inh – T. brucei pyruvate kinase inhibition; TbPYK enzyme, Kinase-Glo Plus ATP luminescence, 45 min; actives 0.12% (n = 410,000); Q57TT1; Potency, µM (titrated, usually from 76.8 µM), for inactives: at the highest dose activity, negative = inhibition, actives largely listed as inhibitors; also: potency is read from the fitted curve at half-maximal effect; % is scaled to controls: 0 for no effect and ±100 for the full control effect; nearly all actives have a fitted effect of over 50% in size
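Luminescence from Kinase-Glo Plus, added after a 45-minute room-temperature reaction, served as the end-point read-out. The enzyme and substrate were preincubated with compound before ADP (130 uM final) initiated turnover. Concentration-effect curves came from normalized qHTS data.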
LmPK inhibitor – blocks Leishmania mexicana pyruvate kinase activity. purified LmPK, Kinase-Glo ATP luminescence, 1 h. Potency, µM (highest dose often 57.5 µM), for inactives: at the top dose activity change, negative = inhibition, usual class: inhibitors. actives 0.37% (n = 290,000). AID 1721; also: potency is read from the fitted curve at half-maximal effect; % is scaled to controls: 0 for no effect and ±100 for the full control effect
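ATP generated from ADP (0.1 mM) and PEP (0.5 mM) by 0.1 nM LmPK over 1 h at room temperature (pH 7.2 imidazole buffer) was detected by coupled luciferase luminescence. Values were normalized to uninhibited and no-enzyme wells.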
Giardia FBPA inh-1 – Giardia lamblia aldolase inhibition. actives 0.71% (n = 290,000). purified Giardia FBPA. A8B2U2. Potency, µM (top dose mostly 59.6 µM), without a hit: at the top dose activity, negative = inhibition, hits mostly inhibitors; also: potency is read from the fitted curve at half-maximal effect; % is scaled to controls: 0 for no effect and ±100 for the full control effect; nearly all actives have a fitted effect of over 55% in size
Target sequence (A8B2U2 whole entry, looked up): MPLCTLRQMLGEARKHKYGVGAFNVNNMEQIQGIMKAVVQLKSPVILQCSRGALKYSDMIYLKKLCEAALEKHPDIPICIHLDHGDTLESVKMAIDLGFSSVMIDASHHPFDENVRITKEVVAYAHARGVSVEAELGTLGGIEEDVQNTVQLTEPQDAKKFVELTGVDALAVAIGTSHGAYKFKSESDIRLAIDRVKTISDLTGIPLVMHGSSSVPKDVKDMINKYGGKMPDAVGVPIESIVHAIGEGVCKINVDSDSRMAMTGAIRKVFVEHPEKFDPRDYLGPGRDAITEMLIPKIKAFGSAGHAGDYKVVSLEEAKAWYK
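40 nM FBPA preincubated 10 min at RT with compound (up to 57.5 uM final), then substrate plus GAPDH/TPI/NAD/arsenate coupling and diaphorase/resazurin added. Fluorescence read after 20 min at RT, 525/598 nm.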
RE007 growth inh – less growth of the S. pombe RE007 Vpr strain | Potency, µM (doses to about 92.2 µM), for the others: at the highest dose activity change, negative = less growth, most hits filed as inhibitors | actives 0.21% (n = 360,000) | S. pombe RE007 Vpr strain, BacTiter-Glo ATP luminescence, 24 h; active = well fitted falling curve with a large enough effect; inconclusive = small, poorly fitted or top-dose-only effect; inactive = no such curve, though single readings can be large or run the other way; also: potency is read from the fitted curve at half-maximal effect; % is scaled to controls: 0 for no effect and ±100 for the full control effect; nearly all actives have a fitted effect of over 50% in size
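Fission yeast RE007 carrying one integrated HIV-1 vpr copy, seeded at OD 0.01 in PMG+AL medium with 23 nL pinned compound. Grown 24 h at 30 degrees; viability read by BacTiter-Glo luminescence after 5 min.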
Shiga toxin inh – inhibitors of Shiga toxin in Vero cells; Vero cells, Shiga toxin protein synthesis inhibition reporter; inhibition, % at 38.7 µM; actives 9.2% (n = 290,000); AID 2315; in the data active = inhibition mostly above about 28%, no sharp cut-off; inactive = mostly below about 43%; also: 0% is about no effect
Giardia growth – blocks growth of Giardia lamblia trophozoites | shares compounds with Giardia FBPA inh-1 | Giardia lamblia trophozoite growth inhibition | AID 2785 | actives 5% (n = 1,500) | Potency, µM (highest dose often 57.5 µM), inactives show at the highest dose activity change, negative = inhibition, hits mostly inhibitors;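 also: potency is read from the fitted curve at half-maximal effect; trophozoites exposed to compound for 48 h at 37 °C; % is scaled to controls: 0 for no effect and ±100 for the full control effect; nearly all actives have a fitted effect of over 70% in size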
Mammalian tox – mammalian cytotoxicity of Giardia aldolase inhibitor hits | shares compounds with Giardia FBPA inh-1 | mammalian cell viability counter-screen, qHTS | Potency, µM (titrated, usually from 57.5 µM), for the others: at the top dose viability change, negative = toxicity, hits mostly inhibitors | actives 4% (n = 1,500) | AID 2786;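 also: Chinese hamster ovary cells used as mammalian cytotoxicity surrogate; viability measured as cellular ATP by luminescence; potency is read from the fitted curve at half-maximal effect; compound exposure lasted 48 h before reading; % is scaled to controls: 0 for no effect and ±100 for the full control effect; nearly all actives have a fitted effect of over 60% in size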
Giardia FBPA inh-2 – confirmation of Giardia fructose-bisphosphate aldolase inhibitors | Potency, µM (series often up to 57.5 µM), without a hit: at the highest dose activity change, negative = inhibition, actives largely listed as inhibitors | actives 5% (n = 1,500) | shares compounds with Giardia FBPA inh-1 | purified Giardia aldolase enzyme activity, qHTS; also: potency is read from the fitted curve at half-maximal effect; % is scaled to controls: 0 for no effect and ±100 for the full control effect; nearly all actives have a fitted effect of over 45% in size
Rabbit FBPA inh – selectivity test for Giardia aldolase inhibitors: rabbit aldolase; shares compounds with Giardia FBPA inh-1; Rabbit muscle FBPA enzyme inhibition, selectivity counter-screen; Potency, µM (series often up to 57.5 µM), inactives show top-dose activity, negative = inhibition, usual class: inhibitors; actives 4% (n = 1,500); also: potency is read from the fitted curve at half-maximal effect; % is scaled to controls: 0 for no effect and ±100 for the full control effect; nearly all actives have a fitted effect of over 60% in size
Target sequence (P00883 whole entry, looked up): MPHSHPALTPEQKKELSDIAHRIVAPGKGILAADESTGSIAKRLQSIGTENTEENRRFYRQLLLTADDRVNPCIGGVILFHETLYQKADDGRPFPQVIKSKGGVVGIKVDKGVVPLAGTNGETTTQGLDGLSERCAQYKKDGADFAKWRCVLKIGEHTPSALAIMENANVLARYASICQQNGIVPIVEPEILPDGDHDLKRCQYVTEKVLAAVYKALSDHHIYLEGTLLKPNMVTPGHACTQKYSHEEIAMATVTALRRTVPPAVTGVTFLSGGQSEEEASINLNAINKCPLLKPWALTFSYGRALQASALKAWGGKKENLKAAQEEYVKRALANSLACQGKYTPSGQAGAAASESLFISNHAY
GAPDH coupling – counter-screen for Giardia aldolase inhibitors: GAPDH coupling enzyme; shares compounds with Giardia FBPA inh-1; GAPDH coupling enzyme counterscreen, biochemical, qHTS; Potency, µM (titrated, usually from 57.5 µM), without a hit: at the highest dose activity change, negative = inhibition, actives largely listed as inhibitors; actives 6% (n = 1,500); also: potency is read from the fitted curve at half-maximal effect; % is scaled to controls: 0 for no effect and ±100 for the full control effect; nearly all actives have a fitted effect of over 55% in size
* = called active by the depositor; ? = inconclusive; . = no result given; + = active, no number; [ ] = remark or other dose. Unless noted, calls follow the shape of the dose curve; as a rule, active = well fitted curve in the direction sought with a large enough effect; inconclusive = small, poorly fitted or top-dose-only effect, or another doubt; inactive = no such curve, though single readings can be large; an effect the other way counts as inactive or inconclusive.

SMILES | CHX counter | Tb PYK inh | LmPK inhibitor | Giardia FBPA inh-1 | RE007 growth inh | Shiga toxin inh | Giardia growth | Mammalian tox | Giardia FBPA inh-2 | Rabbit FBPA inh | GAPDH coupling
CC1CCCCN1Cc1c(O)ccc2c(=O)c(-c3ccc(Cl)cc3)c(C(F)(F)F)oc12 (stereo not given) | . | -8% | . | . | . | . | . | . | . | . | .
Cc1cccc(N=Nc2ccc(O)c3ncccc23)c1 | 46* | -19% | -11% | . | ? | + | . | . | -20% | -18% | -13%
O=C(Nc1cc([N+](=O)[O-])ccc1O)c1cccc([N+](=O)[O-])c1 | 6 | 5% | 0% | -9% | 0% | . | . | . | . | . | .
Cc1ccccc1NC(=O)Nc1ccccc1C(N)=O | -3 | -2% | 3% | -2% | -12% | 14 | . | . | . | . | .
CSc1ccc(/C=N\Nc2nncn2N)cc1 | 28* | -6% | -6% | ? | . | 76* | 14%[38.3 µM] | -9% | 2.3µM* | 6.5µM* | 3.3µM*
COc1ccc(NC(=O)Cn2c(=O)n(-c3ccc(C)c(C)c3)c(=O)c3c(C)c(C)sc32)cc1 | . | 3% | . | . | . | . | . | . | . | . | .
CC1=NN(c2nc3ccccc3[nH]2)C(=O)C1Cc1ccccc1 (stereo not given) | 11 | -5% | -1% | 18µM* | ? | 19 | -21% | ? | 23% | 6% | 9%
Cc1cc(NC(=O)c2cc(-c3ccc(Cl)cc3)on2)n(-c2ccccc2)n1 | . | 1% | . | . | . | . | . | . | . | . | .
COC(=O)c1ccccc1NC(=O)C1=C(C)C(=O)OC12CCC(C)CC2 (stereo not given) | . | 0% | . | . | . | . | . | . | . | . | .
C/C(=N\N1C(=O)CSC1=S)c1ccc(Br)cc1 | 4 | -10% | 4% | 16µM* | 3% | -3 | -16% | 6% | -12% | 2% | -6%
O=C(NC1CCCCC1)c1cc(Nc2cccc(C(F)(F)F)c2)nc2ccccc12 | . | 1% | . | . | . | . | . | . | . | . | .
C[N+](C)=C1SCC(C)(/C=N/O)S1 (stereo not given) | -1 | 5% | -2% | 14µM* | -24% | -22 | 58% | -10% | 0% | 12% | 1%
O=C(Cn1cc2c(n1)CCCC2)Nc1cc(C(F)(F)F)ccc1Cl | . | -8% | . | . | . | . | . | . | . | . | .
CCOC(=O)/C=C/CCCC=O | . | . | . | 3% | . | . | . | . | . | . | .
COC(=O)c1c(NC(=O)Cc2coc3cc(C)cc(C)c23)sc2c1CCC2 | . | -4% | . | . | . | . | . | . | . | . | .
COc1ccc(C(=O)NC(=S)N2CCNC(=O)C2)cc1Br | -7 | -18% | 1% | 18µM* | 6% | -2 | 85% | 3% | 4% | 1% | 16%
O=C(CCNC(=O)c1ccccc1Cl)Nc1nc(-c2ccc(F)cc2)cs1 | 0 | -10% | 7% | 0% | -11% | -5 | . | . | . | . | .
CCOc1ccc(N2CC(NC(=O)c3ccc(Cl)cc3)CC2=O)cc1 (stereo not given) | . | -12% | . | . | . | . | . | . | . | . | .
c1ccc(-c2n[nH]c(-c3ccccn3)n2)nc1 | 33* | -30% | 16µM* | 3.2µM* | -6% | 62* | -25%[38.3 µM] | -29% | 9% | -8% | -12%
CC(C)(C)NC(=O)CN(C(=O)CCC(=O)Nc1nccs1)c1ccc2c(c1)OCCO2 | -2 | -4% | -1% | 10% | 4% | 1 | . | . | . | . | .
CC1(C)CC(Cc2nc(=S)[nH][nH]2)C(=O)O1 (stereo not given) | -2 | -5% | -1% | 6.3µM* | -9% | 20 | 3% | -8% | 5% | 8% | 8%
O=C(Cc1c(F)cccc1Cl)NNC(=S)Nc1ccc(S(=O)(=O)Nc2ncccn2)cc1 | -3 | -2% | 0% | 14µM* | -7% | -4 | 3%[10.4 µM] | 4% | 20% | 20% | 27%
CCN(CC)S(=O)(=O)c1cc(OC)ccc1N=Nc1ccc(O)c2ncccc12 | -6 | -14% | -9% | ? | . | 9 | -14%[38.3 µM] | 29µM* | ? | -19% | ?
O=C(Nc1ccc(CN2CCOCC2)cc1)c1ccc(-c2ccc(Br)cc2)o1 | -1 | 0% | -1% | 3% | 11% | -6 | . | . | . | . | .
CN(C)S(=O)(=O)c1ccc(C(=O)NCCSc2c(-c3ccccc3)[nH]c3ccccc23)cc1 | . | -5% | . | . | . | . | . | . | . | . | .
SMILES | CHX counter | Tb PYK inh | LmPK inhibitor | Giardia FBPA inh-1 | RE007 growth inh | Shiga toxin inh | Giardia growth | Mammalian tox | Giardia FBPA inh-2 | Rabbit FBPA inh | GAPDH coupling
COc1ccc(NC(=O)C2CCCN(c3cnccn3)C2)cc1 (stereo not given) | 14 | 10% | -3% | . | 4% | -3 | . | . | . | . | .
O=S(=O)(NC1CCCCCCC1)c1ccccc1 | 0 | -6% | -6% | -7% | -9% | -6 | . | . | . | . | .
NC(=NCc1ccc2c(c1)OCO2)NC(=O)c1ccccc1 | -3 | -14% | -3% | 1.4µM* | -10% | 2 | 13%[38.3 µM] | -4% | -7% | 0% | 7%
Cc1cnc(NC(=O)CCCc2nc3ccccc3s2)s1 | 4 | -24% | 10% | 0% | -2% | 14 | . | . | . | . | .
C=CCNC(=S)N1CCN(Cc2ccccc2)CC1 | -1 | 40% | -4% | 18µM* | -19% | -9 | -12%[10.4 µM] | 11% | 12% | 13% | 7%
CCOC(=O)c1cnc(-c2ccc(C(F)(F)F)cn2)[nH]c1=O | 3 | -7% | 1% | 5µM* | 4% | -3 | ? | -7% | -6% | -9% | -10%
CO/N=C1\C[C@]2(C[C@@H]3C[C@H](C/C=C(/C)C[C@@H](C)/C=C\C=C4\CO[C@@H]5[C@@H](O)C(C)=C[C@@H](C(=O)O3)[C@]45O)O2)O[C@@H](/C(C)=C/C(C)C)[C@H]1C | . | -13% | . | . | . | . | . | . | . | . | .
Cc1ccc(CN2CCN(C(=O)c3ccncc3)CC2)cc1 | -6 | 1% | -6% | 18µM* | -21% | -7 | 2% | 3% | 6% | 7% | 7%
C/C(CCN1CCCc2nc(C)c(C)cc21)=N\OC[C@@H](O)[C@@H]1O[C@@H]2OC(C)(C)O[C@@H]2[C@H]1O | . | . | . | 3%[12.9 µM] | . | . | . | . | . | . | .
Nn1c(SCC(=O)Nc2ccc3c(c2)OCCO3)nncc1=O | 16* | 1% | -8% | 25µM* | -5% | 31* | 21% | 18% | -7% | 2% | 15%
